Data on eleven compounds can be found in ChEMBL document CHEMBL3433997, “St. Jude Leishmania screening dataset” (2016).

What is called inhibition is the change of the read-out against control, counted positive when it falls.

Holding throughout (format): functional
In experiment [1] the target is Solute carrier family 2, facilitated glucose transporter member 1 (Homo sapiens) (UniProt P11166). Description: ST_JUDE_LEISH: Cytotoxicity at 2uM final concentration against transgenic Leishmania Mexicana promastigotes LmGLUT1 that are glucose transport deficient and complemented with the human glucose transporter GLUT1. Activity is measured by DNA content using SYBR green in vitro.
Sequence of Solute carrier family 2, facilitated glucose transporter member 1 (Homo sapiens) (P11166 whole entry): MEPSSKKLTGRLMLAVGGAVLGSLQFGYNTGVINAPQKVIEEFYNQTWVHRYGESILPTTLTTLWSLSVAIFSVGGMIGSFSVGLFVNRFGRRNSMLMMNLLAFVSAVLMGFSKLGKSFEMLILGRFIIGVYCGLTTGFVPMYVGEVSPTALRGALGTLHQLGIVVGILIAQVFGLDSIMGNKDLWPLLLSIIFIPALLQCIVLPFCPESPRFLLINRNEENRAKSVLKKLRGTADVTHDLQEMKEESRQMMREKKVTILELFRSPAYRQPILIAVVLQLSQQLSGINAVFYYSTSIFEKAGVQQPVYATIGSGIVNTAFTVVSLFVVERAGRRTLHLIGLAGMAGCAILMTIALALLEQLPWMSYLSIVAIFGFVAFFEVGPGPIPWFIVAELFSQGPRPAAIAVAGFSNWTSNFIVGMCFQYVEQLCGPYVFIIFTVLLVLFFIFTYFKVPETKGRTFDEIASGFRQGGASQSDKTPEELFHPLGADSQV

The target of experiment [2] is Hexose transporter 1 (Plasmodium falciparum) (UniProt O97467). Kind of experiment: ST_JUDE_LEISH: Cytotoxicity at 2uM final concentration against transgenic Leishmania Mexicana promastigotes LmPfHT that are glucose transport deficient and complemented with the Plasmodium falciparum hexose transporter. Activity is measured by DNA content using SYBR green in vitro.
The target in experiment [3] is Glucose transporter (Leishmania mexicana) (UniProt O61059). Description: ST_JUDE_LEISH: Cytotoxicity at 2uM final concentration against transgenic Leishmania Mexicana promastigotes LmGT2 that are glucose transport deficient and complemented with the L. Mexicana glucose transporter 2. Activity is measured by DNA content using SYBR green in vitro.

As to `CCCCNc1ccc(C(=O)NC2CCN(C[C@H](O)c3ccnc4ccc(OC)cc34)CC2)cc1`, the inhibition in experiment [1] was found to be 9.46%; in experiment [2], 11.8%; in experiment [3], 3.39%.

In the case of `c1cc(CN2CCN(c3ccncc3)CC2)cc(-c2ccc(-c3nc4ccccc4[nH]3)s2)c1`, the inhibition in experiment [1] turned out to be 3.45%; in experiment [2] it was 2.53%; in experiment [3] it was 2.03%.

Consider `CC(=O)Nc1ccc(CN(Cc2ccc(F)cc2)Cc2cccc(Oc3ccccc3)c2)cc1`, for which the results for the inhibition in experiment [1], in experiment [2] and in experiment [3] were 3.19%, 1.73% and 0.56%, respectively.

With `CCc1c[nH]c2c(N3CCCS3(=O)=O)cc(C(=O)N[C@@H](Cc3ccccc3)[C@H](O)CNC(C)(C)c3cccc(C(F)(F)F)c3)cc12`, the inhibition in experiment [1] was -0.71%; in experiment [2] it was 0.86%; in experiment [3], 0.6%.

For the compound `CCCCCCCN1CC[C@@H](CCCc2ccnc3ccc(OCCN4CCOCC4)cc23)[C@@H](CC)C1`, the results for the inhibition in experiment [1], in experiment [2] and in experiment [3] were 10.6%, 7.56% and 9.34%, respectively.

In the case of `CCCCc1cc(NCc2ccncc2)nc(Nc2cccc(OC)c2)n1`, the inhibition is 21.4% in experiment [1], 10.9% in experiment [2] and 3.45% in experiment [3].

With `COc1cc2nc(N3CCN(C(=O)c4ccc(N(C(=O)OC(C)(C)C)C(=O)OC(C)(C)C)cc4)CC3)nc(N)c2cc1OC`, the inhibition in experiment [1] was -0.43%; in experiment [2], -0.06%; in experiment [3] it was 0.52%.

Take `CC(C)(C)c1ccc(NC(=O)Nc2ccc(Cn3ncc(N4CCCNCC4)c(Cl)c3=O)cc2)cc1`: the inhibition in experiment [1] is 6.36%; in experiment [2], 6.82%; in experiment [3], 3.41%.

For the compound `CCOc1cc(Cc2cnc(N)nc2N)cc(OC)c1OC`, the inhibition in experiment [1] was -1.63%; in experiment [2], -0.5%; in experiment [3] it was -0.04%.

`CN(CCN1CCC(c2c[nH]c3ccccc23)CC1)c1ccc(-c2nc3cc(Cl)c(Cl)cc3[nH]2)cc1`: the inhibition in experiment [1] amounted to 2.04%; in experiment [2], 0.16%; in experiment [3] it was 0.74%.

With `CC(C)(C)c1ccc(S(=O)(=O)Nc2cc(Cl)ccc2Cn2ccc(N3CCNCC3)nc2=O)cc1`, the inhibition in experiment [1] is -1.22%; in experiment [2], -3.39%; in experiment [3], -1.02%.
